Results filed as inconclusive are left out. Activity calls are given as the source filed them. The call rests on the fitted dose curve; in most records, active means well fitted curve in the direction sought with a large enough effect in the repeat runs; inconclusive means weak or mixed curves; inactive means no such curve, though single readings can be large; an effect the other way counts as inactive or inconclusive.
Columns and labels:
[1] = qHTS RealTime-Glo MT Cell Viability Assay in HepG2 cells - 40 hour (AID 1224870); further: nearly all actives have a fitted effect of over 50% in size
How it was run: (§1)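 Real-time viability: cells seeded at 600 per well together with NanoLuc and cell-permeant prosubstrate, compounds added after 5 h incubation. Luminescence tracked at 0, 8, 16, 24, 32 and 40 h of exposure.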

[2] = A CellTox Green Cytotoxicity Assay to monitor cytotoxicity in HEK293 cells - 40 hour (AID 1224871); further: nearly all actives have a fitted effect of over 45% in size
How it was run: (§2)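 Nonlytic real-time cytotoxicity: HEK293 + CellTox Green reagent plated, 5 h preincubation, pintool compound addition (23 nL in DMSO), 37 C for 40 h, fluorescence measured at successive time points.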

[3] = qHTS RealTime-Glo MT Cell Viability Assay in HEK293 cells - 16 hour (AID 1224872); further: top concentration of the series differs between compounds; nearly all actives have a fitted effect of over 50% in size
How it was run: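 HEK293 cells seeded with NanoLuc/prosubstrate reagent, rested 5 h at 37 C, then dosed and kept at 37 C up to 40 h. Nonlytic real-time luminescence from viable cells read at 0, 8, 16, 24, 32 and 40 h.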

[4] = qHTS RealTime-Glo MT Cell Viability Assay in HepG2 cells - 8 hour (AID 1224873); further: nearly all actives have a fitted effect of over 55% in size
How it was run: as §1

[5] = qHTS RealTime-Glo MT Cell Viability Assay in HEK293 cells - 40 hour (AID 1224874); conditions: RealTime-Glo luminescence; max response: stronger effect = lower value; further: nearly all actives have a fitted effect of over 50% in size
How it was run: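 Cells were seeded together with NanoLuc luciferase and a prosubstrate that viable cells reduce to a luciferase substrate. After a 5 h incubation at 37 C/5% CO2, compounds were added and luminescence was measured repeatedly during 40 h of treatment.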

[6] = A CellTox Green Cytotoxicity Assay to monitor cytotoxicity in HEK293 cells - 24 hour (AID 1224875); further: series mostly up to about 77 µM; nearly all actives have a fitted effect of over 45% in size
How it was run: as §2

[7] = A CellTox Green Cytotoxicity Assay to monitor cytotoxicity in HepG2 cells - 16 hour (AID 1224876); further: nearly all actives have a fitted effect of over 45% in size
How it was run: (§3)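 Read-out is fluorescence of a cyanine dye excluded from live cells that stains DNA of dead HepG2 cells, with signal proportional to cytotoxicity. Plates were read at 0, 8, 16, 24, 32 and 40 h after compound addition.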

[8] = qHTS RealTime-Glo MT Cell Viability Assay in HepG2 cells - 32 hour (AID 1224877); further: nearly all actives have a fitted effect of over 55% in size
How it was run: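 HepG2 cells (600/well) were dispensed with RealTime-Glo reagents, incubated 5 h at 37 °C, then treated with compounds in DMSO for up to 40 h. Nonlytic NanoLuc luminescence reflecting viable cells was read at each stated time point.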

[9] = A CellTox Green Cytotoxicity Assay to monitor cytotoxicity in HepG2 cells - 24 hour (AID 1224878); further: nearly all actives have a fitted effect of over 45% in size
How it was run: as §3

[10] = A CellTox Green Cytotoxicity Assay to monitor cytotoxicity in HepG2 cells - 40 hour (AID 1224879); further: nearly all actives have a fitted effect of over 40% in size
How it was run: as §3
On the % scale 0 is the no-effect control and ±100 the full control effect.

CCC(=O)/C=C/c1ccc(OC)cc1
inactive: Potency [1] | Potency [2] | Potency [3] | outcome [4] | max response [5] -0.0895% | Potency [6] | Potency [7] | Potency [8] | Potency [9] | Potency [10]

CC(CCO)CCCC(C)(C)O (stereo not drawn)
inactive: Potency [1] | Potency [2] | Potency [3] | outcome [4] | max response [5] -6.84% | Potency [6] | Potency [7] | Potency [8] | Potency [9] | Potency [10]

Nc1cc(C(Cl)=C(Cl)Cl)c(S(N)(=O)=O)cc1S(N)(=O)=O
inactive: Potency [1] | Potency [2] | Potency [3] | outcome [4] | max response [5] -0.745% | Potency [6] | Potency [7] | Potency [8] | Potency [9] | Potency [10]

CN(C)CCn1nnnc1SCC1=C(C(=O)O)N2C(=O)[C@@H](NC(=O)Cc3csc(N)n3)[C@H]2SC1
inactive: Potency [1] | Potency [2] | Potency [3] | outcome [4] | max response [5] 13.3% | Potency [6] | Potency [7] | Potency [8] | Potency [9] | Potency [10]

CCCCCCOC(=O)c1ccccc1O
inactive: Potency [1] | Potency [2] | Potency [3] | outcome [4] | max response [5] -8.04% | Potency [6] | Potency [7] | Potency [8] | Potency [9] | Potency [10]

OCC(O)[C@@H](O)[C@H](O)[C@H](O)CO[C@H]1O[C@H](CO)[C@@H](O)[C@H](O)[C@H]1O (stereo partly drawn)
inactive: Potency [1] | Potency [2] | Potency [3] | outcome [4] | max response [5] -0.563% | Potency [6] | Potency [7] | Potency [8] | Potency [9] | Potency [10]

CC1(C)OC(=O)Nc2ccc(Br)cc21
inactive: Potency [1] | Potency [2] | Potency [3] | outcome [4] | max response [5] 0.0036% | Potency [6] | Potency [7] | Potency [8] | Potency [9] | Potency [10]

CN(C)CCOC(c1ccc(Cl)cc1)c1ccccn1 (stereo not drawn)
inactive: Potency [1] | Potency [2] | Potency [3] | outcome [4] | max response [5] 6.99% | Potency [6] | Potency [7] | Potency [8] | Potency [9] | Potency [10]

CCN1CCCC(OC(=O)C(c2ccccc2)c2ccccc2)C1 (stereo not drawn)
inactive: Potency [1] | Potency [2] | Potency [3] | outcome [4] | max response [5] 14.8% | Potency [6] | Potency [7] | Potency [8] | Potency [9] | Potency [10]

CCOC(=O)Nc1ccc2c(c1)N(C(=O)CCN1CCOCC1)c1ccccc1S2
inactive: Potency [1] | Potency [2] | Potency [3] | outcome [4] | max response [5] -6.68% | Potency [6] | Potency [7] | Potency [8] | Potency [10]

CCCCCCOC(=O)CC(CC(=O)OCCCCCC)(OC(=O)CCC)C(=O)OCCCCCC
inactive: Potency [1] | Potency [2] | Potency [3] | outcome [4] | max response [5] 15.3% | Potency [6] | Potency [7] | Potency [8] | Potency [9] | Potency [10]

CCO[Si](CCCN=C=O)(OCC)OCC
inactive: Potency [1] | Potency [2] | Potency [3] | outcome [4] | max response [5] 0.0382% | Potency [6] | Potency [7] | Potency [8] | Potency [10]

CCN1CCN(c2cc3c(cc2F)c(=O)c(C(=O)O)cn3C2CC2)CC1
inactive: Potency [1] | Potency [2] | Potency [3] | outcome [4] | max response [5] -0.866% | Potency [6] | Potency [7] | Potency [8] | Potency [9] | Potency [10]

COc1cccc(OC)c1
inactive: Potency [1] | Potency [2] | Potency [3] | outcome [4] | max response [5] 0.816% | Potency [6] | Potency [7] | Potency [8] | Potency [10]

COc1cc(O)cc(O)c1
inactive: Potency [1] | Potency [2] | Potency [3] | outcome [4] | max response [5] 2.03% | Potency [6] | Potency [7] | Potency [8] | Potency [9] | Potency [10]

C=C(C)C1CC=C(C)C(O)C1 (stereo not drawn)
inactive: Potency [1] | Potency [2] | Potency [3] | outcome [4] | max response [5] 9.55% | Potency [6] | Potency [7] | Potency [8] | Potency [9] | Potency [10]

CC(=O)O[C@H](CC(=O)[O-])C[N+](C)(C)C
inactive: Potency [1] | Potency [2] | Potency [3] | outcome [4] | max response [5] 4.27% | Potency [6] | Potency [7] | Potency [8] | Potency [9] | Potency [10]

CCCc1ccccc1O
inactive: Potency [1] | Potency [2] | Potency [3] | outcome [4] | max response [5] -8.16% | Potency [6] | Potency [7] | Potency [8] | Potency [10]

O=C(O)/C=C/c1ccc(Cn2ccnc2)cc1
inactive: Potency [1] | Potency [2] | Potency [3] | outcome [4] | max response [5] 2.89% | Potency [6] | Potency [7] | Potency [8] | Potency [10]

Cn1cnc2c(=O)[nH]c(N)nc21
inactive: Potency [1] | Potency [2] | Potency [3] | outcome [4] | max response [5] 15.1% | Potency [6] | Potency [7] | Potency [8] | Potency [10]

C=C(C)C(=O)OCCCCCCCCCCCCCCCCCC
inactive: activity change, negative = cytotoxic [1] 13.1% [at 15.8 µM] | cytotoxicity increase [2] 0.266% [at 15.8 µM] | activity change, negative = cytotoxicity [3] 9.27% [at 15.8 µM] | viability change, negative = cytotoxic [4] -0.392% [at 15.8 µM] | max response [5] 3.5% | activity change [6] 0.0651% [at 15.8 µM, stronger effect = higher value] | cytotoxicity increase [7] 3.12% [at 15.8 µM] | activity change, negative = cytotoxic [8] 6.06% [at 15.8 µM] | cytotoxicity increase [10] 2.24% [at 15.8 µM]

Source: PubChem BioAssay (Tox21)
